Results taken from the supplement of paper PMC10849652.
About 7,900 targets were measured; listed, in parts, are those with a hit and a random draw of the rest. About 0.6% of all pairs of compound and target were hits. Unmarked numbers belong to inactive results.

Tests used:
Test in all cases: log2 fold change, soluble protein after heating vs DMSO (PISA); higher = thermal stabilisation; K562 cells, 10 uM, 30 min; active = over 0.2 and 3.5 SD of the protein, either way, in both replicates (recomputed)
bafetinib = compound: Cc1ccc(NC(=O)c2ccc(CN3CC[C@H](N(C)C)C3)c(C(F)(F)F)c2)cc1Nc1nccc(-c2cncnc2)n1 [bafetinib]
Procedure, shortened: (§1)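 K562 cells at 2×10^6 cells/mL were treated for 30 min with 10 μM compound, and aliquots were heated for 3 min over 48°C-58°C before pooling. Extraction used PBS with 0.5% NP-40 at 4°C, and soluble protein was the supernatant after 21,000xg for 90 min, measured by TMTpro 16plex LC-MS/MS with channel sums equalised. Thermal stability values, relative to control samples and from duplicates, are log2 fold changes.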

[1] = compound: Cc1cccc(CC(=O)N2CCc3c2ccc(-c2cn(C)c4ncnc(N)c24)c3F)n1
Procedure, shortened: as §1

nilotinib = compound: Cc1cn(-c2cc(NC(=O)c3ccc(C)c(Nc4nccc(-c5cccnc5)n4)c3)cc(C(F)(F)F)c2)cn1 [nilotinib]
Procedure, shortened: as §1

[2] = compound: Cc1nc(Nc2n[nH]c3c2CN(C(=O)N[C@H](CN(C)C)c2ccccc2)C3(C)C)c2sccc2n1
Procedure, shortened: as §1

dasatinib = compound: Cc1nc(Nc2ncc(C(=O)Nc3c(C)cccc3Cl)s2)cc(N2CCN(CCO)CC2)n1 [dasatinib]
Procedure, shortened: as §1

[3] = compound: Cc1ncc(-c2ccnc(Nc3ccc(S(C)(=O)=O)cc3)n2)n1C(C)C
Procedure, shortened: as §1

[4] = compound: Cn1cc(-c2ccc3c(c2)CCN3C(=O)Cc2cccc(C(F)(F)F)c2)c2c(N)ncnc21
Procedure, shortened: as §1

[5] = compound: Cn1cc(-c2ccc3nnc(C(F)(F)c4ccc5ncccc5c4)n3n2)cn1
Procedure, shortened: as §1

tipifarnib = compound: Cn1cncc1[C@@](N)(c1ccc(Cl)cc1)c1ccc2c(c1)c(-c1cccc(Cl)c1)cc(=O)n2C [tipifarnib]
Procedure, shortened: as §1

mubritinib = compound: FC(F)(F)c1ccc(/C=C/c2nc(COc3ccc(CCCCn4ccnn4)cc3)co2)cc1 [mubritinib]
Procedure, shortened: as §1

[6] = compound: NC(=O)Nc1cc(-c2cccc(F)c2)sc1C(=O)N[C@H]1CCCNC1
Procedure, shortened: as §1

[7] = compound: NC(=O)c1cnc(N[C@@H]2CCCC[C@@H]2N)nc1Nc1cccc(-n2nccn2)c1
Procedure, shortened: as §1

[8] = compound: NC1(c2ccc(-c3nc4ccn5c(=O)[nH]nc5c4cc3-c3ccccc3)cc2)CCC1
Procedure, shortened: as §1

[9] = compound: NCC(=O)Nc1ccc(-n2nc(C(F)(F)F)cc2-c2ccc3c(ccc4ccccc43)c2)cc1
Procedure, shortened: as §1

entinostat = compound: Nc1ccccc1NC(=O)c1ccc(CNC(=O)OCc2cccnc2)cc1 [entinostat]
Procedure, shortened: as §1

vorinostat = compound: O=C(CCCCCCC(=O)Nc1ccccc1)NO [vorinostat]
Procedure, shortened: as §1

citarinostat = compound: O=C(CCCCCCNC(=O)c1cnc(N(c2ccccc2)c2ccccc2Cl)nc1)NO [citarinostat]
Procedure, shortened: as §1

silmitasertib = compound: O=C(O)c1ccc2c(c1)nc(Nc1cccc(Cl)c1)c1ccncc12 [silmitasertib]
Procedure, shortened: as §1

[10] = compound: O=C1NC(=O)C(c2cnc3ccccn23)=C1c1cn2c3c(cc(F)cc13)CN(C(=O)N1CCCCC1)CC2
Procedure, shortened: as §1

[11] = compound: c1cc(OCCN2CCCCC2)cc(-c2n[nH]c3ccc(-c4nnc[nH]4)cc23)c1
Procedure, shortened: as §1

UniProt Q9H4H8, sequence (Q9H4H8 whole entry, looked up): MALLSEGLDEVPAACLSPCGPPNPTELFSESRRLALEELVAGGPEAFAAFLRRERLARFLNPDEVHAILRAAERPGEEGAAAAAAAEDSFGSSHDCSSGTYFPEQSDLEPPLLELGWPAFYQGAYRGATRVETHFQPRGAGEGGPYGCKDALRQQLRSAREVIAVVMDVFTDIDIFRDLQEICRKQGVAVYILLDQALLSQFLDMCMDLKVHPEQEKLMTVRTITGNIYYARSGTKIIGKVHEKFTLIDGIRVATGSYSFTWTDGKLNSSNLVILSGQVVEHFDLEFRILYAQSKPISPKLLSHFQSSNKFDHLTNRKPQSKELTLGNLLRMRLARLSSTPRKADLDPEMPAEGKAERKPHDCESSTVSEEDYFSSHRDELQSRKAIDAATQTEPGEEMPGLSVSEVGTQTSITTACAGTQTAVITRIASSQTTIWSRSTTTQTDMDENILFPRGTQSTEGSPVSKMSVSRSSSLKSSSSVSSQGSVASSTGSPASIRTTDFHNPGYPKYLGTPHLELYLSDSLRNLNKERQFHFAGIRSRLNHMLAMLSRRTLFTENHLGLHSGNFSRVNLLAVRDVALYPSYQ
UniProt Q96EV8, sequence (Q96EV8 whole entry, looked up): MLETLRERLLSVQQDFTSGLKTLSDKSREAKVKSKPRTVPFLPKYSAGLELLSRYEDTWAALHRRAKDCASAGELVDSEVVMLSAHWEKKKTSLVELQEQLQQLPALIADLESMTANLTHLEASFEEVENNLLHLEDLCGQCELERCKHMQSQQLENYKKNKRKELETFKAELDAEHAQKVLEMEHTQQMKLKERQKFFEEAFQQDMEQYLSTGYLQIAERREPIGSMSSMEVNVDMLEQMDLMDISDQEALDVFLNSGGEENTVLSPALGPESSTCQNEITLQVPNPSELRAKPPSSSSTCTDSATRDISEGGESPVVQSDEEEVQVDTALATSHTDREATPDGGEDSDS
UniProt Q86UK5, sequence (Q86UK5 whole entry, looked up): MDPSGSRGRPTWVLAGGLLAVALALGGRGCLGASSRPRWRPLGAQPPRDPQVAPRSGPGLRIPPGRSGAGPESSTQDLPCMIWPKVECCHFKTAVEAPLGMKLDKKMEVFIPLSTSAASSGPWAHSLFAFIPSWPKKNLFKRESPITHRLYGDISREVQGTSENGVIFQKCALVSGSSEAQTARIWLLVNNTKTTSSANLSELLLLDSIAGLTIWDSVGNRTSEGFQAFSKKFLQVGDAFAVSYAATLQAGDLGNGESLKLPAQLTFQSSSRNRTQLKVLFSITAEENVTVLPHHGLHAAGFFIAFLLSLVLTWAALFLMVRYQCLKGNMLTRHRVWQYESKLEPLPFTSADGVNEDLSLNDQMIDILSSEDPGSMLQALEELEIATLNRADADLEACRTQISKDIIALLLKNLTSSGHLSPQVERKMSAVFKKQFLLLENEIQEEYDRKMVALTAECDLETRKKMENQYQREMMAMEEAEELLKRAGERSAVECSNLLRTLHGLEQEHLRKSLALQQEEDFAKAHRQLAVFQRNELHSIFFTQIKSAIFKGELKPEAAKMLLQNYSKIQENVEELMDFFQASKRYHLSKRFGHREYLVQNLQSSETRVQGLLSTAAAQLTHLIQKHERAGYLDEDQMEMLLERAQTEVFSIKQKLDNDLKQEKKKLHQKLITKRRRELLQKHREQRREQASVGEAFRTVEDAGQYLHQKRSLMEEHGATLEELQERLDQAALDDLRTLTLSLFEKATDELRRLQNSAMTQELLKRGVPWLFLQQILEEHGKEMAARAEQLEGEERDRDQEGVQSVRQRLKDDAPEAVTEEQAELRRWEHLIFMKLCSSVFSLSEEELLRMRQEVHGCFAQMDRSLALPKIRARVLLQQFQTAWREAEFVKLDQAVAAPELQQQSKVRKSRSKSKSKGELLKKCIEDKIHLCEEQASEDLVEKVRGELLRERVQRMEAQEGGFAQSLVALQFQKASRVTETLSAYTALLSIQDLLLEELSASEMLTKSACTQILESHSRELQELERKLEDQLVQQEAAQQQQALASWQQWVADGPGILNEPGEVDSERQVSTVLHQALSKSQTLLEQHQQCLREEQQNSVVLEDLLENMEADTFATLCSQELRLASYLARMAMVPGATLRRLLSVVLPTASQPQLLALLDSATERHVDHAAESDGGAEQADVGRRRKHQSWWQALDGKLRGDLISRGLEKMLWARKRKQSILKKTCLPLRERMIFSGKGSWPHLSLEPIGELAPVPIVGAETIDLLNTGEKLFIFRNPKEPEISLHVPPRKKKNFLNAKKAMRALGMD
UniProt P50570, sequence (P50570 whole entry, looked up): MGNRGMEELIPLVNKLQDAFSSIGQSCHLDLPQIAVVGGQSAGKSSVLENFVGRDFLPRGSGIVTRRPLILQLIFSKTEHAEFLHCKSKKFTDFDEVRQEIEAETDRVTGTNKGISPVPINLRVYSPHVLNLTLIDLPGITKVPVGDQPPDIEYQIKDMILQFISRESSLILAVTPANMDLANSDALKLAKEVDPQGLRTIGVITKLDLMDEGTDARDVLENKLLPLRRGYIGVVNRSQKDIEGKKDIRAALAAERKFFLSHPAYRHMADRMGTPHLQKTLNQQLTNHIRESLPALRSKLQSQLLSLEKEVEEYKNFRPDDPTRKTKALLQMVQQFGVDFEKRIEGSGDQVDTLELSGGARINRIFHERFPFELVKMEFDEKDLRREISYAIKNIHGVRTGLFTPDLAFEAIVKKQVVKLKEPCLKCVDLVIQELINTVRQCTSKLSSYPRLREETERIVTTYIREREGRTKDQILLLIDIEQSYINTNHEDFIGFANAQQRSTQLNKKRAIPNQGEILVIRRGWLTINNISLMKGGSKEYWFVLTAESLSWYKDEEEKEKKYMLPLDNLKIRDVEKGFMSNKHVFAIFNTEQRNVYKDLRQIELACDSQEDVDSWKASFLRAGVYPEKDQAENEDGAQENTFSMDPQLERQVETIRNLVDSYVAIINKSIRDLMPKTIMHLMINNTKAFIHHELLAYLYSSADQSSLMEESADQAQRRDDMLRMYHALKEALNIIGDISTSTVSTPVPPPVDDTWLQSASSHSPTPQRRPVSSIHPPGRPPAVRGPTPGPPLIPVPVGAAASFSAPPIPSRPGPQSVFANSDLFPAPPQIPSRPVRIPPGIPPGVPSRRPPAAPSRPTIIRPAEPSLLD
UniProt Q6UX04, sequence (Q6UX04 whole entry, looked up): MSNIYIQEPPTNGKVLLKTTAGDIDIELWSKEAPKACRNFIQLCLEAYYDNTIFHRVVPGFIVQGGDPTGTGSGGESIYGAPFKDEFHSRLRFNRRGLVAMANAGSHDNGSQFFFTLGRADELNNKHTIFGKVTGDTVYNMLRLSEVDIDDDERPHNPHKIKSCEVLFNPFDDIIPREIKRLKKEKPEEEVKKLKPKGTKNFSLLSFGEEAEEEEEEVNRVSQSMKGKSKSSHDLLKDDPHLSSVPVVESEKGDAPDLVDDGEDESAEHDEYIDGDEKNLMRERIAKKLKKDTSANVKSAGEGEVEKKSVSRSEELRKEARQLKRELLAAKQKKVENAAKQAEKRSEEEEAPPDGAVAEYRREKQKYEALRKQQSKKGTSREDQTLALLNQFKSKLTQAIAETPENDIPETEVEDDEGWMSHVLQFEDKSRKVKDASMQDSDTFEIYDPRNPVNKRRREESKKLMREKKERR
UniProt Q9H773, sequence (Q9H773 whole entry, looked up): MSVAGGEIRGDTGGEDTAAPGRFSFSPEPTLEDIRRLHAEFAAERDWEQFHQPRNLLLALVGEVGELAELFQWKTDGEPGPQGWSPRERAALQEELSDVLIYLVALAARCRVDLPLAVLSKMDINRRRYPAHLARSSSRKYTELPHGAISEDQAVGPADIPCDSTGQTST
UniProt Q14118, sequence (Q14118 whole entry, looked up): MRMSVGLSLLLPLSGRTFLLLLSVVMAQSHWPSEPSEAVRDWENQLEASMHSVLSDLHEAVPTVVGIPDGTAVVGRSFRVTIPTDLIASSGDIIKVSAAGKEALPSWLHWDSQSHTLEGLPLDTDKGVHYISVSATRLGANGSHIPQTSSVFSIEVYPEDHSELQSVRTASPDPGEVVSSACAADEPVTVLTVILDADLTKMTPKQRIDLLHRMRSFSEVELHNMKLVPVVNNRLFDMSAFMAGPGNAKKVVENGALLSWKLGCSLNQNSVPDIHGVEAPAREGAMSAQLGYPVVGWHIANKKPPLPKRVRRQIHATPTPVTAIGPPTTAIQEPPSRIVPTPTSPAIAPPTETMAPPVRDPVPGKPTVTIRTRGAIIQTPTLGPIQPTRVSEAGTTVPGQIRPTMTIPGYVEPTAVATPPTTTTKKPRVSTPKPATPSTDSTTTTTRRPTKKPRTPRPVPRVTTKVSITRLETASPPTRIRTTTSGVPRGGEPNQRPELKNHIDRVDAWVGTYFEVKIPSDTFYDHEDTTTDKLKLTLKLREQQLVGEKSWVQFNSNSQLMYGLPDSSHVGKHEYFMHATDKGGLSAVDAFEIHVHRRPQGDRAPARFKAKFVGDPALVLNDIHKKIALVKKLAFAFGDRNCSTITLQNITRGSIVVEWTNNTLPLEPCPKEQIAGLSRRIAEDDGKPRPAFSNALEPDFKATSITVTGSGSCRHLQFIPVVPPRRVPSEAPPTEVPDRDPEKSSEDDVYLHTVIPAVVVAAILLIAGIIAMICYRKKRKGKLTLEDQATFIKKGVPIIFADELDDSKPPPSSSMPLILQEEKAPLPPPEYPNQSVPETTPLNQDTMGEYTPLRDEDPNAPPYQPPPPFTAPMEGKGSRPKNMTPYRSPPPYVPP
UniProt Q9NWS6, sequence (Q9NWS6 whole entry, looked up): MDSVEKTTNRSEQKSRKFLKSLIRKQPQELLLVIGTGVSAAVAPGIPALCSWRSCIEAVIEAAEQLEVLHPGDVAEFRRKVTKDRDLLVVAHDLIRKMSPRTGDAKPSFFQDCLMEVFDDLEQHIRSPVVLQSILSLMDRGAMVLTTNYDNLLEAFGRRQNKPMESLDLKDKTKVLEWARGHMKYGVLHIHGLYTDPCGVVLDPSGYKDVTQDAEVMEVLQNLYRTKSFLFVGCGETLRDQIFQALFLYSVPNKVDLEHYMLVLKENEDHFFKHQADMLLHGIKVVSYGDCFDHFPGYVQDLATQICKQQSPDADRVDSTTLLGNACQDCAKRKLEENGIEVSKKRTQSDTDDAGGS

Row | Target | log2 fold change (bafetinib) | log2 fold change [1] | log2 fold change (nilotinib) | log2 fold change [2] | log2 fold change (dasatinib) | log2 fold change [3] | log2 fold change [4] | log2 fold change [5] | log2 fold change (tipifarnib) | log2 fold change (mubritinib) | log2 fold change [6] | log2 fold change [7] | log2 fold change [8] | log2 fold change [9] | log2 fold change (entinostat) | log2 fold change (vorinostat) | log2 fold change (citarinostat) | log2 fold change (silmitasertib) | log2 fold change [10] | log2 fold change [11]
1 | CWC27 (UniProt Q6UX04) | -0.147 | -0.059 | -0.058 | -0.094 | -0.087 | 0.132 | 0.056 | 0.022 | -0.146 | 0.109 | -0.062 | 0.016 | -0.142 | -0.103 | 0.113 | 0.062 | 0.089 | 0.062 | -0.092 | 0.026
2 | EHBP1L1 (UniProt Q8N3D4) | 0.194 | -0.006 | -0.081 | -0.218 | -0.123 | 0.256 | 0.005 | 0.006 | -0.039 | 0.007 | -0.091 | -0.04 | -0.039 | -0.039 | 0 | 0.054 | 0.041 | 0.015 | -0.043 | -0.101
3 | DTNBP1 (UniProt Q96EV8) | 0.014 | 0.004 | -0.047 | -0.027 | 0.072 | 0.016 | 0.053 | 0.036 | -0.083 | -0.081 | -0.022 | -0.011 | -0.038 | -0.063 | 0.033 | 0.091 | -0.001 | -0.013 | -0.032 | -0.042
4 | DCTPP1 (UniProt Q9H773) | -0.053 | 0.105 | 0.008 | -0.013 | 0.068 | -0.025 | 0.073 | 0.029 | 0.074 | 0.047 | -0.051 | 0.117 | -0.014 | 0.028 | 0.062 | -0.093 | 0.005 | -0.003 | -0.001 | 0.008
5 | DNM2 (UniProt P50570) | -0.035 | 0 | -0.054 | -0.003 | -0.099 | 0 | 0.075 | 0.007 | -0.071 | 0.017 | -0.019 | -0.037 | -0.153 | -0.023 | 0.005 | 0.03 | 0.051 | -0.054 | 0.008 | -0.014
6 | DNAH11 (UniProt Q96DT5) | 0.097 | -0.396 | 0.101 | 0.015 | -0.036 | 0.072 | -0.441 | 0.126 | 0.344 | -0.276 | -0.099 | -0.064 | 0.346 | 0.044 | -0.032 | -0.24 | -0.213 | 0.197 | -0.098 | -0.09
7 | FAM83D (UniProt Q9H4H8) | -0.022 | 0.145 | -0.069 | -0.088 | -0.241 | 0.016 | -0.073 | -0.027 | -0.107 | 0.023 | -0.031 | -0.073 | -0.072 | 0.075 | 0.008 | 0.066 | 0.115 | 0.048 | -0.058 | 0.059
8 | FAM118A (UniProt Q9NWS6) | -0.076 | 0 | -0.092 | -0.216 | -0.314 | -0.039 | -0.019 | 0.135 | -0.128 | 0.043 | 0.052 | -0.129 | -0.351 | 0.015 | 0.149 | 0.054 | -0.289 | 0.166 | -0.088 | 0.322
9 | DAG1 (UniProt Q14118) | 0.03 | -0.076 | 0.085 | 0.003 | 0.025 | -0.008 | -0.001 | 0.073 | 0.035 | 0.05 | -0.035 | 0.123 | 0.081 | -0.054 | -0.013 | 0.023 | -0.015 | -0.005 | -0.015 | -0.001
10 | DYRK1A isoform 2 (UniProt Q13627) | -0.073 | 0.02 | -0.005 | -0.056 | -0.098 | -0.047 | 0.021 | -0.046 | -0.042 | 0.034 | -0.225 (active) | -0.034 | -0.115 | -0.064 | 0.028 | 0.056 | 0 | -0.292 (active) | -0.029 | 
11 | DBT (UniProt P11182) | 0.02 | -0.037 | 0.036 | -0.014 | -0.002 | -0.033 | -0.026 | -0.03 | 0.011 | -0.207 (active) | -0.009 | 0.003 | 0.005 | -0.021 | -0.042 | 0.006 | -0.011 | 0.027 | 0.022 | -0.093
12 | EXOC7 (UniProt Q9UPT5) | -0.026 | 0.014 | -0.046 | -0.139 | -0.234 | -0.035 | 0.002 | 0 | -0.089 | -0.011 | 0.009 | -0.142 | -0.223 | -0.022 | 0.04 | 0.09 | 0.077 | 0.052 | 0.028 | -0.012
13 | FAM177A1 isoform 2 (UniProt Q8N128) | -0.125 | -0.007 | -0.113 | 0.005 | -0.098 | -0.044 | 0.038 | -0.005 | -0.01 | 0.004 | 0.047 | -0.053 | -0.023 | -0.038 | 0.007 | 0.072 | 0.047 | 0.029 | -0.089 | 0.002
14 | EED, A0A5F9ZI63 | 0.019 | -0.024 | -0.027 | 0.043 | 0.015 | -0.025 | -0.076 | -0.029 | -0.014 | -0.066 | 0.03 | 0.053 | 0.037 | -0.029 | -0.039 | 0.021 | 0.098 | 0.078 | 0.065 | -0.078
15 | EVC2 (UniProt Q86UK5) | -0.08 | 0.023 | -0.066 | -0.092 | -0.043 | 0.131 | -0.149 | -0.148 | 0.162 | -0.053 | -0.074 | -0.129 | 0.013 | -0.268 | 0.004 | -0.071 | 0.024 | -0.042 | 0.024 | -0.114
